Data taken from PubChem BioAssay AID1224855 (National Center for Advancing Translational Sciences (NCATS), 2016).
Inconclusive results are not listed. Activity calls are given as the source filed them. Calls follow the shape of the dose curve; as a rule, active = well fitted inhibition curve with a large enough effect; inconclusive = small, poorly fitted or top-dose-only effect; inactive = no such curve, though single readings can be large or run the other way.

Experiment: Confirmation assay for measurement of the activity of small molecule inhibitors on Zika virus induced Caspase-3 activity in human iPSC derived neural progenitor cells (hNPCs)
Conditions: hNPC ZIKV-induced caspase-3/7, Caspase-Glo luminescence, 6 h; series mostly up to 46.1 µM; activity, negative = inhibition: at the top concentration
Procedure, shortened: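 Seeded hNPCs grown 16-20 h, then treated with compound for 1 h and exposed to Zika virus at 2 FFU/cell. Caspase-3/7 activation measured 6 h post-infection by luminescence.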

activity, negative = inhibition, inactive:
CN(C)c1ccc(N=NS(=O)(=O)O)cc1 -26.5% [at 88.3 µM]
COc1ccc(CC2=NN3C([C@@H](CCc4ccccc4)[C@@H](C)O)=NC(C)C3C(=O)N2)cc1OC (some centres undefined) 8.66%
COc1cc2nc(-c3ccc(N4CCN(C)CC4)cc3)nc(NCCN3CCOCC3)c2cc1OC 69.8%
CN1CC(=O)N2C(Cc3c([nH]c4ccccc34)[C@H]2c2ccc3c(c2)OCO3)C1=O (some centres undefined) 6.79%
C=CCCCCCCCCC(=O)O -13.2%
Cc1c(N)c(=O)n(-c2ccccc2)n1C -16.4%
O=C(CS)Nc1ccccc1 28.8%
Cc1c(C(=O)O)c(O)cc2c1C(=O)c1c(O)c([C@@H]3O[C@H](CO)[C@@H](O)[C@H](O)[C@H]3O)c(O)c(O)c1C2=O 64.3%
Cc1[nH]c(C=C2C(=O)Nc3ccccc32)c(C)c1CCC(=O)O 11.2%
CC(=C(CCOC(=O)C(C)C)SSC(CCOC(=O)C(C)C)=C(C)N(C=O)Cc1cnc(C)nc1N)N(C=O)Cc1cnc(C)nc1N -2.44%
CCN1CCC(n2cc(CNc3cc(Cl)c4ncc(C#N)c(Nc5ccc(F)c(Cl)c5)c4c3)nn2)CC1 37.8%
O[C@@H](COc1cccc2ncccc12)CN1CCN(C2c3ccccc3[C@@H]3[C@H](c4ccccc42)C3(F)F)CC1 (some centres undefined) 39.1%
CCCCCCCC/C=C/C(=O)O -27%
CC(C(=O)O)c1ccc(-c2ccccc2)c(F)c1 (centres undefined) -7.07%
CNC1[C@H](O)C(O[C@@H]2C(O)C(O[C@H]3O[C@H]([C@@H](C)NC)CC[C@H]3N)[C@@H](N)C[C@H]2N)OC[C@]1(C)O (some centres undefined) 3.84%
C[C@@H](O[C@H]1OCCN(Cc2n[nH]c(=O)[nH]2)[C@@H]1c1ccc(F)cc1)c1cc(C(F)(F)F)cc(C(F)(F)F)c1 31.4%

Potency, active:
O=c1c2ccccc2nc2n1CCc1c-2[nH]c2ccccc12 4.35 µM
O=C(Nc1cc2cc[nH]c2cn1)c1ccccc1 3.46 µM
Cc1oncc1C(=O)Nc1ccc(C(F)(F)F)cc1 1.38 µM
CC(C)c1ccc2oc3nc(N)c(C(=O)O)cc3c(=O)c2c1 1.73 µM
COc1ccc(NC(=O)/C=C/c2ccc(Cl)cc2)cc1 2.45 µM
c1ccc2[nH]c(-c3cscn3)nc2c1 9.75 µM
COc1cc2nc(N3CCN(C(=O)C4CCCO4)CC3)nc(N)c2cc1OC (centres undefined) 9.75 µM
COc1ccc(-c2coc3cc(O)ccc3c2=O)cc1 8.69 µM
CN(C)CCCSc1ccccc1NC(=O)/C=C/c1ccccc1 17.3 µM
COc1cccc(-c2cc(=O)c3ccccc3o2)c1N 4.89 µM
CN(C)c1ccc(/C=C2\C(=O)Nc3ccccc32)cc1 7.74 µM
COc1ccc(C=CC(=O)Nc2ccccc2C(=O)O)cc1OC 17.3 µM
CS(=O)(=O)c1ccc(-c2cn3ccccc3n2)cc1 3.88 µM
CCC(C(=O)O)c1ccc(N2Cc3ccccc3C2=O)cc1 (centres undefined) 5.48 µM
Cc1ccc(O)c(N=Nc2ccccc2)n1 1.23 µM
COc1cccc(-c2ccc(NC(=O)C3=C(C(=O)O)CCC3)c(F)c2)c1 2.45 µM
CN1CC(=O)N/C1=N/C(=O)Nc1cccc(Cl)c1 4.35 µM
O=c1c(-c2ccc(O)cc2)coc2cc(O)ccc12 13.8 µM
